Laboratory results reported in the supplement of paper PMC10849652.
Targets with a hit are over-represented here; the source holds about 7,900 in all. About 0.6% of all pairs of compound and target were hits. Unmarked numbers belong to inactive results.

Assays:
Assay in all cases: log2 fold change, soluble protein after heating vs DMSO (PISA); higher = thermal stabilisation; K562 cells, 10 uM, 30 min; active = over 0.2 and 3.5 SD of the protein, either way, in both replicates (recomputed)
[1] = compound: CC[C@@H]1C(=O)N(C)c2cnc(Nc3ccc(C(=O)NC4CCN(C)CC4)cc3OC)nc2N1C1CCCC1
Summary of the method: (§1)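 Quantification of soluble protein used TMTpro 16plex LC-MS/MS, with channel sums equalised. Samples were the supernatant after 21,000xg for 90 min of pooled aliquots from K562 cells (2×10^6 cells/mL) treated with 10 μM compound for 30 min, heated for 3 min over 48°C-58°C, and extracted in PBS with 0.5% NP-40 at 4°C. Values, from duplicates, describe thermal stability against control samples on a log2 fold-change scale.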

[2] = compound: CC[C@@H]1C(=O)N(C)c2cnc(Nc3ccc(C(=O)N[C@H]4CC[C@H](N5CCN(CC6CC6)CC5)CC4)cc3OC)nc2N1C(C)C [volasertib]
Summary of the method: as §1

[3] = compound: CC[C@H](C)N1C=C(C2=C(C=C(C=C21)C3=CN=C(C=C3)N4CCNCC4)C(=O)NCC5=C(C=C(NC5=O)C)C)C
Summary of the method: as §1

[4] = compound: CC[C@H](C)[C@@H](C(=O)N[C@@H]([C@@H](C)O)C(=O)N[C@@H](CC(C)C)C(=O)[C@]1(CO1)C)NC(=O)[C@H]([C@@H](C)CC)N(C)C(=O)C [epoxomicin]
Summary of the method: as §1

[5] = compound: CCn1c(C(=O)N(C2CC2)C2CC2)cc2c3c(ncn3C)c(Nc3cc(C)n(C)n3)nc21
Summary of the method: as §1

[6] = compound: CCn1cc(-c2ccnc3[nH]c(-c4cccc(CN(C)C)c4)cc23)c(-c2ccc(NC(=O)N(C)C)cc2)n1
Summary of the method: as §1

[7] = compound: CN(C)CC(=O)Nc1ccc2[nH]c(=O)c3ccccc3c2c1
Summary of the method: as §1

[8] = compound: CN(CCOC1=CC=C(C=C1)C[C@H]2C(=O)NC(=O)S2)C3=CC=CC=N3 (racemic) [rosiglitazone]
Summary of the method: as §1

[9] = compound: CN1C2=C(C3=C1C(=O)N(N=C3)CC4=CC(=CC=C4)N)SC(=C2)S(=O)C
Summary of the method: as §1

[10] = compound: CN1CCC(CNc2ccc3ncc(-c4cccc(OC(F)(F)F)c4)n3n2)CC1
Summary of the method: as §1

[11] = compound: CN1CCN(CCOc2cc(OC3CCOCC3)c3c(Nc4c(Cl)ccc5c4OCO5)ncnc3c2)CC1 [saracatinib]
Summary of the method: as §1

[12] = compound: CN1CCN(c2nc(C3=C(c4c[nH]c5ccccc45)C(=O)NC3=O)c3ccccc3n2)CC1 [sotrastaurin]
Summary of the method: as §1

[13] = compound: CN1CC[C@H](c2c(O)cc(O)c3c(=O)cc(-c4ccccc4Cl)oc23)[C@H](O)C1 [alvocidib]
Summary of the method: as §1

[14] = compound: CN1CCc2c(c3ccccc3n2Cc2ccc(C(=O)NO)cc2)C1 [Tubastatin A]
Summary of the method: as §1

[15] = compound: CNC(=O)C1=CC=CC=C1NC2=NC(=NC=C2Cl)NC3=C(C=C(C=C3)N4CCOCC4)OC
Summary of the method: as §1

[16] = compound: CNC(=O)c1ccc(Nc2ncc(C(F)(F)F)c(NCc3nccnc3N(C)S(C)(=O)=O)n2)cc1 [defactinib]
Summary of the method: as §1

[17] = compound: CNCc1ccc(-c2[nH]c3cc(F)cc4c3c2CCNC4=O)cc1 [rucaparib]
Summary of the method: as §1

[18] = compound: CNc1nc(-c2ccc3c(N)n[nH]c3c2)cc(N2C[C@@H](C(=O)NC3CCCCC3)CC[C@H]2C)n1
Summary of the method: as §1

[19] = compound: COC(=O)N[C@@H](C)CNc1nccc(-c2cn(C(C)C)nc2-c2cc(Cl)cc(NS(C)(=O)=O)c2F)n1 [encorafenib]
Summary of the method: as §1

[20] = compound: COC(=O)[C@H](CCSC)NC(=O)C1=C(C=C(C=C1)NC[C@H](CS)N)C2=CC=CC=C2
Summary of the method: as §1

Sequence of UniProt P49841 (P49841 whole entry, looked up): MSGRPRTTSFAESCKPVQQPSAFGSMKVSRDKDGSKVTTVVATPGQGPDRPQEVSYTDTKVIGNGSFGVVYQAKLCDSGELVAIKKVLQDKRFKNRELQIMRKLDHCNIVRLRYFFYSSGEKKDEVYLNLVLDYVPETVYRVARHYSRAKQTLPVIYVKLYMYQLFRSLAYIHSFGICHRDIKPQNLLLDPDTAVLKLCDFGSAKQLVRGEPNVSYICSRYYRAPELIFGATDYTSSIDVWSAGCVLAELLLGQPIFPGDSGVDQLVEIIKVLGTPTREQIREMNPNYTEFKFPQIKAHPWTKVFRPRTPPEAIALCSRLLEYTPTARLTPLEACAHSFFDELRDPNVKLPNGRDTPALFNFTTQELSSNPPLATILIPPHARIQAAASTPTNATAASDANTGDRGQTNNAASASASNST
Sequence of UniProt Q13889 (Q13889 whole entry, looked up): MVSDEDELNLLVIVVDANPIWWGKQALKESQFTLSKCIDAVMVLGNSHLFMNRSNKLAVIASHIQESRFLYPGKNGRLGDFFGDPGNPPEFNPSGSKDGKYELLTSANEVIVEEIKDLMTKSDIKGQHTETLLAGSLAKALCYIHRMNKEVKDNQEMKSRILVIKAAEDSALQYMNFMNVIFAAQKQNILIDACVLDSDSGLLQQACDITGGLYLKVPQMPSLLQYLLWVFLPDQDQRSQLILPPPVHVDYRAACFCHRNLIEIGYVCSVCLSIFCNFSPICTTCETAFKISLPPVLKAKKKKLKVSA
Sequence of UniProt P11142 (P11142 whole entry, looked up): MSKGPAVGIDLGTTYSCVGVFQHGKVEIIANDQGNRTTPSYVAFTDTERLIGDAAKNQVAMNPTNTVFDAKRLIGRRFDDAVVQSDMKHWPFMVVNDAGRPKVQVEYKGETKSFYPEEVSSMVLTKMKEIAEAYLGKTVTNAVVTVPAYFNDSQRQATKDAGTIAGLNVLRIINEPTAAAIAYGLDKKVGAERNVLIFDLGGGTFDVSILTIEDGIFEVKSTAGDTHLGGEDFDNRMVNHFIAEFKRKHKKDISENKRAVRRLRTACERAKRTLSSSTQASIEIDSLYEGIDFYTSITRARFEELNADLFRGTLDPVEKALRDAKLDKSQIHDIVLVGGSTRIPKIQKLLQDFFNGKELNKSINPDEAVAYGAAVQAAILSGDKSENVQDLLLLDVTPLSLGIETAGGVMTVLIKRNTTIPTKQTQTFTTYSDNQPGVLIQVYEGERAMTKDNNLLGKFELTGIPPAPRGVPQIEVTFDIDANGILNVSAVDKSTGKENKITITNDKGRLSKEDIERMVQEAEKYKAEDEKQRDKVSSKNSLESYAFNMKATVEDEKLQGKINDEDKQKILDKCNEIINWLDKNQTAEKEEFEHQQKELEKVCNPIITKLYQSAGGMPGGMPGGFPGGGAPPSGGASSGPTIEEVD
Sequence of UniProt Q9H6D7 (Q9H6D7 whole entry, looked up): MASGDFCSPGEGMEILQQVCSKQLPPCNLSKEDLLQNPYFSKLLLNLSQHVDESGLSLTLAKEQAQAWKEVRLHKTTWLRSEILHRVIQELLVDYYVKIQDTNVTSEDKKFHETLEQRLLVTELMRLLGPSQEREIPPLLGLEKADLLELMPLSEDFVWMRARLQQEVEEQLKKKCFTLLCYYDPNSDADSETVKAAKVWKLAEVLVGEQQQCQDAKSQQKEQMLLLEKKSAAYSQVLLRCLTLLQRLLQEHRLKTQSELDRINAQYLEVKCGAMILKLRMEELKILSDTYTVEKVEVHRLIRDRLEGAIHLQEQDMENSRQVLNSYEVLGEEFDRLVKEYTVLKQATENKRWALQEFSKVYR
Sequence of UniProt Q8IVV7 (Q8IVV7 whole entry, looked up): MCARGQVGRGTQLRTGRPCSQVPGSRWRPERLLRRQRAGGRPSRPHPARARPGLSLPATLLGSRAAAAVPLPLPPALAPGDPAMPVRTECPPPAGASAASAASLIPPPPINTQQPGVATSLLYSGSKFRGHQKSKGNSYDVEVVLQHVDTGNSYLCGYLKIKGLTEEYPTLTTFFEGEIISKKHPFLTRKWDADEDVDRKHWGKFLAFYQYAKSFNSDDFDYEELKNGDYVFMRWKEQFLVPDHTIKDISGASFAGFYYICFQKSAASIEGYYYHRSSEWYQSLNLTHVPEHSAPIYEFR
Sequence of UniProt Q70Z53 (Q70Z53 whole entry, looked up): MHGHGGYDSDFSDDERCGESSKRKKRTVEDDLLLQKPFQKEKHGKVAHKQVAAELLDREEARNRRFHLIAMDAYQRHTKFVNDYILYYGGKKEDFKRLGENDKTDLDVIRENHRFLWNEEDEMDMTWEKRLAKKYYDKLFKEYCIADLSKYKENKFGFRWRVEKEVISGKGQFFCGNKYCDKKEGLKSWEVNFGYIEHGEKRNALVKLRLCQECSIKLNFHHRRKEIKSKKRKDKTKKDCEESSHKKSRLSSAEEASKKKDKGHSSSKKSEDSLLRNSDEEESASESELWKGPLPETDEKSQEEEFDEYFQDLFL
Sequence of UniProt Q86UX7 (Q86UX7 whole entry, looked up): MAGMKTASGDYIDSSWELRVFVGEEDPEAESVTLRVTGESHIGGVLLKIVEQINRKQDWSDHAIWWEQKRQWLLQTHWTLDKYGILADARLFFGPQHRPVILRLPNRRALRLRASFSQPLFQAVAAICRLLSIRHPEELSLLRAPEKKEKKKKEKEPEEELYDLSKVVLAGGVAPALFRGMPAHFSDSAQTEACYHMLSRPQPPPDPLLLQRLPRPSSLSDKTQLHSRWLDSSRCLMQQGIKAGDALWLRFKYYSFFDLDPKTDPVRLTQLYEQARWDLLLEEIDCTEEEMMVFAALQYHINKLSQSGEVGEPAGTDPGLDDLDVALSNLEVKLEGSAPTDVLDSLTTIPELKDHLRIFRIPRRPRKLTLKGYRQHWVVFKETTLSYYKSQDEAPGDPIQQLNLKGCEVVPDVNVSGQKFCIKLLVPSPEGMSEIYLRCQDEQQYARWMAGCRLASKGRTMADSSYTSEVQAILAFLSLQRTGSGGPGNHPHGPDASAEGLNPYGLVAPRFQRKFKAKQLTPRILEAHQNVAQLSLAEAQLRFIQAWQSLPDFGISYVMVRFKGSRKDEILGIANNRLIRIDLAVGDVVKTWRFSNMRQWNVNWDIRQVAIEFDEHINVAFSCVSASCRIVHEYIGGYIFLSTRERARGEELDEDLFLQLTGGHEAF
Sequence of UniProt P52655 (P52655 whole entry, looked up): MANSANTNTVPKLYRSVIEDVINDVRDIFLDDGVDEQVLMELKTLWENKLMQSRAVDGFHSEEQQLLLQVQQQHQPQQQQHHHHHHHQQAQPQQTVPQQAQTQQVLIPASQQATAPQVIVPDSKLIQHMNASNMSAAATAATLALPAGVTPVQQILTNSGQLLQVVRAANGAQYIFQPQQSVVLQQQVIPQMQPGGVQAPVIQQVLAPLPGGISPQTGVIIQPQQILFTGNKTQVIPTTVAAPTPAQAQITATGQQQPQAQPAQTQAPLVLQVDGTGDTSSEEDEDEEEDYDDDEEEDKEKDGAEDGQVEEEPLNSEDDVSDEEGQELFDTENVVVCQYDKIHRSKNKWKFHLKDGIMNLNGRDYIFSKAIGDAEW
Sequence of UniProt Q9H0R8 (Q9H0R8 whole entry, looked up): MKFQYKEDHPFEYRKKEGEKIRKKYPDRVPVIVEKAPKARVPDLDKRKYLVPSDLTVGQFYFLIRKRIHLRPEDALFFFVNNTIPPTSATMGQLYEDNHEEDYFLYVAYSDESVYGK
Sequence of UniProt O15347 (O15347 whole entry, looked up): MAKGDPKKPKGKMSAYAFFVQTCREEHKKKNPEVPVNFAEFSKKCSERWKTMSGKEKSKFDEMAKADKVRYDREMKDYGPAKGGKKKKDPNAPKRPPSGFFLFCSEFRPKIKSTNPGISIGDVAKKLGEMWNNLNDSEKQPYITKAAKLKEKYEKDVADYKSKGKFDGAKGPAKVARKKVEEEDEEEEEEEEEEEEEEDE
Sequence of UniProt Q9Y692 (Q9Y692 whole entry, looked up): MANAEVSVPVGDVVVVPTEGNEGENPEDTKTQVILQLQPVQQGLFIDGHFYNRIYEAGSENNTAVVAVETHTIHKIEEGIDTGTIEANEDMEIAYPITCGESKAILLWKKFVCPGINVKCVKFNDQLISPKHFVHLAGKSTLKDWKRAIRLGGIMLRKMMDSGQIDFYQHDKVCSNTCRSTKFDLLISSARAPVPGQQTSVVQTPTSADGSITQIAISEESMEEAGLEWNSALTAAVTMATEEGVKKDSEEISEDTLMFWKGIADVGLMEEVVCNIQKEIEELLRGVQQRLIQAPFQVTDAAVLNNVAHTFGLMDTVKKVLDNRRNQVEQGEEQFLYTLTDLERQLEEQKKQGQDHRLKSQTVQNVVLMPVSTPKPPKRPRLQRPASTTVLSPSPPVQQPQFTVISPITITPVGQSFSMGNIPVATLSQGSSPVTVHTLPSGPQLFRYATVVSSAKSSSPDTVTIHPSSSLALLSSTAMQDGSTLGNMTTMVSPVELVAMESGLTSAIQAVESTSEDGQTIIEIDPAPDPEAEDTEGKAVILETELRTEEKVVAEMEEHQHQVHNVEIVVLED
Sequence of UniProt Q9Y6M1 (Q9Y6M1 whole entry, looked up): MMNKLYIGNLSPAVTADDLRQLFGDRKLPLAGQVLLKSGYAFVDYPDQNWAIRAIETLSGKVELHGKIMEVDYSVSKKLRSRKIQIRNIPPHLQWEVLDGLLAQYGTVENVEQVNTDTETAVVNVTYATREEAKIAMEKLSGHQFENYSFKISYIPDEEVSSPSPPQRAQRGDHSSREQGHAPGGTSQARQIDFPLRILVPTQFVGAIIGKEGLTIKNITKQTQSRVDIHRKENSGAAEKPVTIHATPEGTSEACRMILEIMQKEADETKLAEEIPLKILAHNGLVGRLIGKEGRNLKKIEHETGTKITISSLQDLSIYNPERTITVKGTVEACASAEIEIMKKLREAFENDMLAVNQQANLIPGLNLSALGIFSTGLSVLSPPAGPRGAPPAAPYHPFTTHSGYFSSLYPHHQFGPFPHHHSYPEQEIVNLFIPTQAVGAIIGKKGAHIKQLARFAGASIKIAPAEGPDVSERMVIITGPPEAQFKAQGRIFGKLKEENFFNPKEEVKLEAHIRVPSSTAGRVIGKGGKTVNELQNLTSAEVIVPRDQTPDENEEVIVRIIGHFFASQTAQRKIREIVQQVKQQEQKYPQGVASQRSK

| Target | log2 fold change [1] | log2 fold change [2] | log2 fold change [3] | log2 fold change [4] | log2 fold change [5] | log2 fold change [6] | log2 fold change [7] | log2 fold change [8] | log2 fold change [9] | log2 fold change [10] | log2 fold change [11] | log2 fold change [12] | log2 fold change [13] | log2 fold change [14] | log2 fold change [15] | log2 fold change [16] | log2 fold change [17] | log2 fold change [18] | log2 fold change [19] | log2 fold change [20] |
| --- | --- | --- | --- | --- | --- | --- | --- | --- | --- | --- | --- | --- | --- | --- | --- | --- | --- | --- | --- | --- |
| FERMT3 (UniProt Q86UX7) | -0.07 | -0.262 (active) | 0.053 | 0.019 | -0.018 | -0.04 | 0.045 | 0.059 | -0.021 | -0.149 | 0.019 | -0.016 | -0.055 | -0.003 | 0.008 | -0.069 | -0.003 | 0.036 | 0.063 | -0.03 |
| HAUS4 (UniProt Q9H6D7) | -0.138 | -0.027 | 0.123 | -0.391 | -0.04 | 0.032 | -0.072 | 0.027 | 0.246 | 0.049 | 0.466 | -0.194 | 0.035 | 0.044 | 0.195 | 0.019 | 0.337 | 0.044 | 0.194 | -0.03 |
| GABARAPL1 isoform 2 (UniProt Q9H0R8) | -0.303 (active) | -0.186 | 0.035 | -0.029 | -0.037 | 0.007 | 0.034 | 0.03 | -0.135 | -0.187 | -0.057 | 0 | -0.019 | 0.08 | 0.023 | -0.011 | -0.079 | -0.006 | -0.004 | -0.058 |
| GAPVD1 isoform 6 (UniProt Q14C86) | -0.12 | -0.585 (active) | 0.034 | -0.015 | -0.061 | -0.016 | 0.038 | 0.034 | 0.083 | -0.197 | -0.04 | -0.158 | -0.063 | -0.009 | -0.007 | -0.07 | 0.103 | 0.032 | 0.125 | -0.043 |
| GMEB1 (UniProt Q9Y692) | -0.071 | -0.281 (active) | 0.039 | 0.059 | -0.056 | -0.05 | -0.045 | 0.096 | -0.07 | -0.014 | -0.055 | -0.06 | -0.123 | -0.022 | 0.028 | -0.06 | -0.047 | -0.051 | 0.043 | -0.003 |
| GTF2H3 (UniProt Q13889) | 0.004 | -0.122 | 0.066 | -0.099 | -0.035 | 0.115 | 0.052 | -0.046 | 0.027 | -0.34 (active) | -0.099 | -0.079 | -0.071 | 0.124 | 0.008 | 0.009 | 0.09 | -0.001 | -0.073 | 0.043 |
| GBF1 (UniProt Q92538) | -0.086 | -0.474 (active) | 0.059 | -0.007 | -0.07 | -0.013 | 0.069 | 0.081 | 0.081 | -0.212 | -0.055 | -0.103 | -0.023 | 0.034 | -0.024 | -0.031 | 0.044 | 0.059 | 0.104 | -0.015 |
| GSK3B isoform 2 (UniProt P49841) | 0.013 | -0.027 | -0.002 | 0.058 | -0.032 | -0.1 | -0.001 | 0.036 | -0.004 | 0.004 | 0.012 | 0.2 | 0.052 | -0.007 | 0.001 | -0.015 | 0.059 | -0.019 | -0.003 | 0.03 |
| FRA10AC1 isoform 3 (UniProt Q70Z53) | -0.086 | -0.613 (active) | -0.034 | 0.041 | -0.058 | 0.025 | -0.013 | 0.115 | 0.093 | 0.057 | 0.125 | 0.133 | 0.132 | -0.023 | -0.01 | 0 | -0.035 | -0.196 | -0.103 | -0.067 |
| HSPA8 (UniProt P11142) | 0.001 | 0.113 | -0.007 | 0.008 | 0.012 | -0.002 | -0.037 | -0.019 | -0.034 | 0.079 | 0.067 | 0.007 | 0.01 | -0.019 | 0.139 | 0.006 | -0.029 | -0.002 | -0.009 | 0.042 |
| IGF2BP2 (UniProt Q9Y6M1) | 0.176 | -0.076 | -0.063 | -0.203 | 0.016 | 0.076 | 0.01 | -0.044 | 0.432 | -0.016 | -0.122 | -0.035 | 0.209 | 0.168 | 0.044 | 0.147 | 0.446 | 0.145 | 0.106 | -0.066 |
| HMGB3 (UniProt O15347) | -0.182 | 0.064 | 0.053 | -0.007 | 0.015 | -0.021 | -0.022 | 0 | -0.039 | 0.015 | 0.05 | 0.031 | -0.022 | 0 | -0.076 | 0.089 | 0.008 | -0.073 | -0.063 | 0.021 |
| GID4 (UniProt Q8IVV7) | 0.082 | 0.037 | 0.044 | -0.019 | 0.08 | 0.116 | -0.21 | 0.003 | -0.093 | -0.006 | 0.04 | -0.091 | -0.006 | 0.015 | -0.038 | 0.032 | 0.032 | -0.079 | -0.072 | 0.139 |
| IFRD1 (UniProt O00458) | 0.107 | -0.015 | -0.14 | 0.053 | 0.019 | -0.016 | -0.143 | 0 | -0.097 | 0.297 | 0.026 | 0.242 | 0.064 | 0.089 | 0.042 | -0.003 | -0.46 (active) | -0.042 | 0.038 | 0.006 |
| HP1BP3 (UniProt Q5SSJ5) | 0.122 | 0.054 | -0.11 | -0.016 | -0.015 | 0.013 | 0.046 | -0.037 | 0.126 | 0.038 | -0.045 | -0.071 | 0.039 | 0.06 | -0.045 | 0.227 | -0.041 | -0.001 | 0.075 | -0.098 |
| GTF2A1 (UniProt P52655) | -0.012 | 0.061 | -0.051 | 0.201 | 0.019 | 0.035 | -0.006 | -0.029 | -0.018 | -0.051 | 0.048 | 0.087 | -0.039 | 0.003 | -0.007 | -0.038 | -0.021 | -0.003 | -0.056 | 0.032 |
